High-throughput results as filed in PubChem BioAssay.
DRD3 antagonist: D3 dopamine receptor (human) antagonism; P35462; D3R cells, DiscoveRx beta-arrestin luminescence, antagonist mode; stronger effect = lower value; 360,000 compounds, 2.5% hits; max response, negative = inhibition, %; in the data active means max response below about -50%; inconclusive means no clear call, values can overlap the other calls; further: on the % scale 0 is the no-effect control and ±100 the full control effect
Target sequence (P35462 whole entry, looked up): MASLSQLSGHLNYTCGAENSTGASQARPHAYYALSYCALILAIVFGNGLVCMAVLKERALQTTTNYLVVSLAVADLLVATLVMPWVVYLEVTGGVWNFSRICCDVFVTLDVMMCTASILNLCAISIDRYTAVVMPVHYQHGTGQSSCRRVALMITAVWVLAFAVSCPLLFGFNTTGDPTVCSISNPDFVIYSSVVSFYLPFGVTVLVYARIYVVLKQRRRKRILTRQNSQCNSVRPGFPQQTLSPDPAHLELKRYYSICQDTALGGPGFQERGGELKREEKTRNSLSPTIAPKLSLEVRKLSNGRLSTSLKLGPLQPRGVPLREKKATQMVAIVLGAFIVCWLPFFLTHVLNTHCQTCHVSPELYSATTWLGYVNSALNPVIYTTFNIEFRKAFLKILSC
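Cells expressing the human receptor were seeded at 1500 cells/well, incubated overnight at 37 degrees C in 5% CO2, then exposed to library compounds with dopamine controls for 90 minutes at 37 degrees C before luminescent detection.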
D3 ag: agonists of human D3 dopamine receptor | 410,000 compounds, 0.58% hits | max activation, % | D3R DiscoveRx beta-arrestin cells, luminescence, 90 min; in the data active means max activation above about 30%; further: 0% is about no effect
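Cells at 1500/well, incubated overnight, then treated with pinned compounds (dopamine as control) for 90 min at 37 degrees C. DiscoveRx reagent added for 30 - 60 minutes at room temperature; luminescence read.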
BRCA1 expr act: activators of BRCA1 expression; Potency, µM (highest dose often 46.1 µM), without a hit: at the top dose activation, hits mostly activators; MCF7-BRCA1-FFLuc reporter, luminescence, 48 h; response scale: scaled: vehicle 0%, 10 µM genistein 100%; 380,000 compounds, 1.1% hits; further: potency means the concentration at half of the fitted maximal effect; nearly all actives have a fitted effect of over 80% in size
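Quantitative HTS in MCF7 cells stably reporting BRCA1 expression via firefly luciferase. Compound treatment lasts 48 h at 37 °C in phenol-red free MEM. Activation is expressed relative to genistein at 10 microM and DMSO.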
B2AR arrestin: agonists driving beta-arrestin recruitment to human beta2-adrenergic receptor; P07550; beta-arrestin recruitment to beta2AR, cell-based reporter; Potency, µM (series often up to 46.1 µM), without a hit: top-dose activation, most hits filed as activators; 330,000 compounds, 0.02% hits;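 further: potency means the concentration at half of the fitted maximal effect; 0% = DMSO controls and full agonism = EC100 isoproterenol or metaproterenol; nearly all actives have a fitted effect of over 65% in size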
PTHR1 agonist: agonists of human PTHR1 parathyroid hormone receptor. Q03431. HEK293 GP2 PTHR1 cells, GloSensor cAMP luminescence, 1 h. AID 743266. 410,000 compounds, 0.075% hits. Potency, µM (doses to about 115 µM), without a hit: at the highest dose activation, hits mostly activators; further: potency means the concentration at half of the fitted maximal effect; nearly all actives have a fitted effect of over 55% in size
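HEK-293-derived GP2 cells expressing PTHR1 and a GloSensor cAMP reporter, 3,000/well, plated overnight, given luciferin plus IBMX (each 0.5 mM as added) for 1 h at 37 °C, then compound for 1 h at 37 °C. Luminescence was read after 15 min at room temperature.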
RGS4 inh: blocks human RGS4-accelerated GTP hydrolysis; P49798; Transcreener GDP fluorescence polarization, RGS4-accelerated GTP hydrolysis; Potency, µM (doses to about 114 µM), without a hit: top-dose activity change, negative = inhibition, actives largely listed as inhibitors; 390,000 compounds, 0.039% hits; AID 504845; further: potency means the concentration at half of the fitted maximal effect; on the % scale 0 is the no-effect control and ±100 the full control effect; nearly all actives have a fitted effect of over 75% in size
Target sequence (P49798 whole entry, looked up): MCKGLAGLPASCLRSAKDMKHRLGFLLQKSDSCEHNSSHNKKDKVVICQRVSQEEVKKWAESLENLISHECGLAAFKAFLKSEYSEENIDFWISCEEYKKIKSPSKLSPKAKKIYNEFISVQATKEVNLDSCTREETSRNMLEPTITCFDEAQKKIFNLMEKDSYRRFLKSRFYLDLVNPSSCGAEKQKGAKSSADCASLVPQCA
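MLSMR compounds (23 nl, pin-transferred) preincubated 10 min at room temperature with a 500nM (2x) first reagent, then RGS4 at 900nM (2x) plus Transcreener GDP mix added; fluorescence polarization (620/688 nm) read before and after 90 min at 30 °C.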
* hit, by the source's call; i = inactive; ? = inconclusive; . = not tested or not shown; ! = a repeat was not active; [ ] = dose if it differs, or a comment. Most compounds without a hit are left out; they make up all but 3.7% or so of the library. Unless noted, the call rests on the fitted dose curve; in most records, active means well fitted curve in the direction sought with a large enough effect; inconclusive means small, poorly fitted or top-dose-only effect, or another doubt; inactive means no such curve, though single readings can be large; an effect the other way counts as inactive or inconclusive.

SMILES	DRD3 antagonist	D3 ag	BRCA1 expr act	B2AR arrestin	PTHR1 agonist	RGS4 inh
COc1ccc(C2C(C(=O)c3ccc(C)o3)=C(O)C(=O)N2c2cc(C)on2)cc1OC (stereo not drawn)	19	-6	10%	-1%	i	7%
Cc1ccc(CNC(=O)c2ccc3c(=O)n(CCCN4CCCC4=O)c(=S)[nH]c3c2)cc1	35	-3	-4%[1.84 µM]	-1%	i	37%
Cc1cccc(Nc2ncnc3nc[nH]c23)c1	2	-1	41%	0%	i	14%
CC(C)c1nc(SCC(=O)Nc2c[nH]c(=O)[nH]c2=O)c2cnn(-c3ccccc3)c2n1	3	-4	-32%	-1%	-2%	-2%
O=C1CS/C(=C\[N+](=O)[O-])N1c1ccccc1	-71*	-4	-9%	0%	-15%	-44%
CC(=O)c1sc(NC(=O)C2CCCN2S(=O)(=O)c2ccccc2F)nc1C (stereo not drawn)	-2	-4	-30%	-1%	i	16%
COc1ccccc1N1CCN(Cc2ccc(O)c3ncccc23)CC1	-105*	-87	-107%	?	i	22%
Cc1cccc(C)c1NC(=O)CN(C)C(=O)CC1CC2CCC1C2 (stereo not drawn)	-10	1	-18%	0%	i	-11%
CCN(c1ccc(C)cc1C)S(=O)(=O)c1nnc(NC(=O)C(C)(C)C)s1	-74*	-9	-39%	0%	-89%	9%
O=C(CN1CCCCC1)Nc1nc(-c2ccc(F)c(F)c2)cs1	39	-1	7.1µM*	0%	-24%	-2%
CCOc1cc(/C=C/c2ccc3cccc([N+](=O)[O-])c3n2)ccc1O	?	-3	-62%	-2%	i	4%
Cc1ccc(C(=O)NCCNS(C)(=O)=O)cc1	1	-3	30%	0%	8%	-21%
CC1CCN(c2nn3c(=O)c(C(=O)NCCCOC(C)C)cnc3s2)CC1	.	-2	.	.	-7%	-17%
Cc1cc(C(C)(C)C)ccc1NC(=O)CC(C)(C)CC(=O)O	-16	-8	13µM*	0%	-21%	-16%
CC(CNC(=O)CCC(=O)N1CCOc2ccc(Cl)cc21)c1ccccc1 (stereo not drawn)	-50*	-15	0%	0%	-21%	18%
CCOc1ccc(N2C(=O)c3ccccc3NC2(C)CC)cc1 (stereo not drawn)	-17	-3	3.5µM*	0%	-35%	0%
COc1ccc(-c2ccccc2C2=CC(=O)CC(C)(C)C2=O)cc1	1	3	-18%	.	-25%	.
Cc1ccc(NC(=O)c2ccco2)c(NC(=O)c2ccccc2)c1	9	5	-14%	1%	-6%	10%
COc1cccc(N2CCN(c3cnc4ccccc4n3)CC2)c1	13	16	2µM*	0%	-24%	-41%
CCC(C)[C@H]1CNC(=O)C(=O)N1CC1CCCCC1 (stereo partly drawn)	.	.	.	.	-21%	.
COc1ccc(NC(=O)CSc2nnc(NC(=O)Nc3ccccc3)s2)c(OC)c1	.	9	.	.	-11%	-8%
O=C(CSc1nnc(C2CC2)n1C1CC1)c1ccccc1F	26	-1	1%	9%	i	-34%
O=C(NCCOCCn1c(=O)oc2ccccc21)Nc1ccc(F)cc1	.	-3	-4%	.	i	1%
O=C(Nc1ccc2c(c1)OCO2)Nc1ccccn1	19	1	2.5µM*	0%	-32%	13%
COc1ccccc1NC(=O)CN1CCC(C(=O)c2ccc(F)cc2)CC1	-70*	-6	-2%	-1%	-14%	-8%
SMILES	DRD3 antagonist	D3 ag	BRCA1 expr act	B2AR arrestin	PTHR1 agonist	RGS4 inh
Nc1nc(SCC(=O)Nc2ccc(OCc3ccccc3)cc2)n[nH]1	6	6	10µM*	0%	-37%	-5%
Cc1ccc(C)c(CSC2=NCCN2C(=O)Cc2ccc([N+](=O)[O-])cc2)c1	-61*	-8	-29%	-1%	-10%	-22%
C=Cc1c(C)c2cc3[nH]c(cc4nc(cc5nc(cc1[nH]2)C(C)=C5CCC(=O)O)C(CCC(=O)O)=C4C)c(C)c3C=C	4	36*!	-32%	0%	-2%	9.5µM*!
O=C1c2ccccc2NC(c2ccc(Br)o2)N1O (stereo not drawn)	.	.	11µM*	0%	i	-29%
Nc1nc(SCc2ccc(Cl)cc2)ns1	4	-1	91%	-1%	-76%[57.5 µM]	-16%
COc1ccc(C(=O)C2CCN(CC(=O)NCc3ccccc3)CC2)cc1	-52*	-28	-4%	-1%	-16%	6%
Cc1nc2c(c(SCC(=O)Nc3ccccc3C(F)(F)F)n1)CCC2	.	18	.	.	-36%	-5%
Cc1ccc(OCC(O)CN2CCN(Cc3ccc4c(c3)OCO4)CC2)cc1C (stereo not drawn)	-16	-9	-18%	-3%	i	9%
COc1ccc(/C=C\c2onc(C)c2S(=O)(=O)N2CCC(C(=O)Nc3cccc(Cl)c3)CC2)cc1	.	62*	.	.	i	9%
Cc1cccc(NC(=O)CNC(=O)CCNC(=O)c2ccc(C(C)(C)C)cc2)c1C	7	0	20%	-1%	-15%	8%
Cc1cc(NC(=O)CN2CCN(c3ccccn3)CC2)ccc1Br	-10	47*	0%	0%	-33%	0%
Cc1ccc(NC(=O)Cn2c(=O)n(CCCCCC(=O)NCc3ccc(F)cc3)c(=O)c3sccc32)cc1C	.	-1	.	.	-16%	26%
COc1cc(/C=N/NC(=O)c2nnn(-c3nonc3N)c2C(C)C)ccc1OCc1ccc(F)cc1	74	57*	-33%	0%	-28%	31%
O=C(Nc1ccc2c(c1)OCO2)OCc1ccccc1	-3	-16	2.2µM*	0%	-53%[57.5 µM]	22%
CCN1C(=NCc2ccc(OC)cc2)N[C@@H](c2ccccc2)C(C(=O)OC)=C1C	22	41*	0%	0%	-16%	-25%
COCCn1cnnc1SCC(=O)Nc1cccc(S(=O)(=O)N(C)c2ccccc2)c1	2	6	-21%	-1%	-13%	9%
CC1(Oc2cccc(F)c2)CCN(Cc2ccc(-c3ccccc3)o2)C1 (stereo not drawn)	?	-19	9%	.	-12%	.
O=C(CCN1CCN(c2ccccc2F)CC1)Nc1ccccc1F	-25	32*	-21%	0%	i	38%
Cc1cccc(N=C2NC(=O)/C(=C3/C(=O)N(C)c4ccccc43)S2)c1C	-93*	-5	-4%	-1%	i	-29%
